Data taken from PubChem BioAssay (Tox21).
Results filed as inconclusive are left out. A call without a number means that no potency is given here. Active and inactive are the calls of the source. The call rests on the fitted dose curve; in most records, active means well fitted curve in the direction sought with a large enough effect in the repeat runs; inconclusive means weak or mixed curves; inactive means no such curve, though single readings can be large; an effect the other way counts as inactive or inconclusive.

Experiments:
[1] = target: Cytochrome P450 2C9 (Homo sapiens) (UniProt P11712); test: Cytochrome P450 Family 2 Subfamily C Member 9 (CYP2C9) small molecule antagonists: luciferase reporter qHTS assay (AID 1671198); further: nearly all actives have a fitted effect of over 50% in size
Procedure, shortened: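 Enzyme-substrate mix preincubated with compound 10 min at room temperature; reaction started with NADPH regeneration solution, 1 h 37C. Luminescent luciferin product read after 20 min detection reagent.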

[2] = target: Cytochrome P450 1A2 (Homo sapiens) (UniProt P05177); test: Cytochrome P450 Family 1 Subfamily A Member 2 (CYP1A2) small molecule antagonists: luciferase reporter qHTS assay (AID 1671199); further: nearly all actives have a fitted effect of over 50% in size
Procedure, shortened: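 Enzymatic CYP1A2 assay, human, luminescent: 10 min compound–enzyme–substrate preincubation, 1 h NADPH-dependent turnover, 20 min detection step, room temperature throughout. Reduced light indicates lower CYP1A2 activity.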

[3] = target: Voltage-gated inwardly rectifying potassium channel KCNH2 (Homo sapiens) (UniProt Q12809); test: Human Ether-a-go-go-Related Gene (hERG) channel small molecule antagonists: fluorescence cell-based qHTS assay (AID 1671200); further: nearly all actives have a fitted effect of over 50% in size
Procedure, shortened: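 Thallium flux as potassium surrogate: FluxOR II dye loaded 1 h at room temperature into hERG-expressing U2OS cells, then stimulus buffer added after 10 min. Kinetic 480 nm excitation/540 nm emission read, 2 min.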

[4] = target: Cytochrome P450 2C19 (Homo sapiens) (UniProt P33261); test: Cytochrome P450 Family 2 Subfamily C Member 19 (CYP2C19) small molecule antagonists: luciferase reporter qHTS assay (AID 1671197); further: nearly all actives have a fitted effect of over 65% in size
Procedure, shortened: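 Relative luminescence units recorded 20 min after the detection reagent stopped a 1 h, 37C CYP2C19 reaction on proluciferin substrate, which was started by NADPH regeneration following 10 min room-temperature compound preincubation; ketoconazole positive control.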

[5] = target: Cytochrome P450 3A4 (Homo sapiens) (UniProt P08684); test: Cytochrome P450 Family 3 Subfamily A Member 4 (CYP3A4) small molecule antagonists: luciferase reporter qHTS assay (AID 1671201); further: nearly all actives have a fitted effect of over 50% in size
Procedure, shortened: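 Recombinant human CYP3A4 converts a proluciferin substrate to luciferin over 1 h at room temperature after NADPH regeneration solution is added (compound preincubated 10 min); detection reagent stops reaction, luminescence read 20 min later as relative units.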
Potency means the concentration at half of the fitted maximal effect.

Sequence of Cytochrome P450 1A2 (Homo sapiens) (P05177 whole entry, looked up): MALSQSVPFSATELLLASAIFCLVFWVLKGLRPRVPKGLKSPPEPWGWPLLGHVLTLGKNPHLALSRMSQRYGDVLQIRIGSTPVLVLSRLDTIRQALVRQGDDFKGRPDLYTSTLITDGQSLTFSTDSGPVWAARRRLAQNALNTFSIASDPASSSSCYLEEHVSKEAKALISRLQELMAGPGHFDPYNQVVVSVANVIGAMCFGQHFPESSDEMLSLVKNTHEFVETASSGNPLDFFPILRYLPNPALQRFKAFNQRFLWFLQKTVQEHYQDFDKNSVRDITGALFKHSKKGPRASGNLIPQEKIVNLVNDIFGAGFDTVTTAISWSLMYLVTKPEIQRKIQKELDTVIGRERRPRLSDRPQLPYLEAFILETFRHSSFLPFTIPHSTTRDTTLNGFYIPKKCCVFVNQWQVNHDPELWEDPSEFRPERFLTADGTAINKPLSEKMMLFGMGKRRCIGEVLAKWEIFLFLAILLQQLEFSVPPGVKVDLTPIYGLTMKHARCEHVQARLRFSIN
Sequence of Cytochrome P450 2C19 (Homo sapiens) (P33261 whole entry, looked up): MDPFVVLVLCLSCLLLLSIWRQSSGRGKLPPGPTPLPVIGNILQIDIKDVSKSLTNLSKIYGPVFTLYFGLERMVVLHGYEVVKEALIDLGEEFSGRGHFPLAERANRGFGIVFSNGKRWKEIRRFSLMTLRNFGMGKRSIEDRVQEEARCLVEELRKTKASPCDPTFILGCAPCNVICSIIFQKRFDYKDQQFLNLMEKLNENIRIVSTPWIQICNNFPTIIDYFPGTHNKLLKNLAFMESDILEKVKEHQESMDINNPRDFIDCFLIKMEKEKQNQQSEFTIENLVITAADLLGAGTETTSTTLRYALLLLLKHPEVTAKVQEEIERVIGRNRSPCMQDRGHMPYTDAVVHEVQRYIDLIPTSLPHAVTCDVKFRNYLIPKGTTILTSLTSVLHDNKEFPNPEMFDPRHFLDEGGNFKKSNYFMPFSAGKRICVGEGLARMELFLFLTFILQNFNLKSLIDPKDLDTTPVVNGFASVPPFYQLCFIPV
Sequence of Cytochrome P450 3A4 (Homo sapiens) (P08684 whole entry, looked up): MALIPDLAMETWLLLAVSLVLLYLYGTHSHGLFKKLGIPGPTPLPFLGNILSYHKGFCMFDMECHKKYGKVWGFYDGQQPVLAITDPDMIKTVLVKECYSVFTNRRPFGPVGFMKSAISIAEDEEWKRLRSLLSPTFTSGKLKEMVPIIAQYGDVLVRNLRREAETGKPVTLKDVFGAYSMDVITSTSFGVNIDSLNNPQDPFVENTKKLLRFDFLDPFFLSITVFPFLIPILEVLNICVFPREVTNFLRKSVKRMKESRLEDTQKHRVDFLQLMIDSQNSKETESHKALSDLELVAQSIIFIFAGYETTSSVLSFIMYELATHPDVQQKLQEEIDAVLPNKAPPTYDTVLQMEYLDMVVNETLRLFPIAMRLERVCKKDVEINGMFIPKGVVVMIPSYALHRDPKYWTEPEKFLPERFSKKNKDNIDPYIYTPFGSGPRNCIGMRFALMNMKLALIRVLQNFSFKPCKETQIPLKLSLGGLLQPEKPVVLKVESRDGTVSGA
Sequence of Cytochrome P450 2C9 (Homo sapiens) (P11712 whole entry, looked up): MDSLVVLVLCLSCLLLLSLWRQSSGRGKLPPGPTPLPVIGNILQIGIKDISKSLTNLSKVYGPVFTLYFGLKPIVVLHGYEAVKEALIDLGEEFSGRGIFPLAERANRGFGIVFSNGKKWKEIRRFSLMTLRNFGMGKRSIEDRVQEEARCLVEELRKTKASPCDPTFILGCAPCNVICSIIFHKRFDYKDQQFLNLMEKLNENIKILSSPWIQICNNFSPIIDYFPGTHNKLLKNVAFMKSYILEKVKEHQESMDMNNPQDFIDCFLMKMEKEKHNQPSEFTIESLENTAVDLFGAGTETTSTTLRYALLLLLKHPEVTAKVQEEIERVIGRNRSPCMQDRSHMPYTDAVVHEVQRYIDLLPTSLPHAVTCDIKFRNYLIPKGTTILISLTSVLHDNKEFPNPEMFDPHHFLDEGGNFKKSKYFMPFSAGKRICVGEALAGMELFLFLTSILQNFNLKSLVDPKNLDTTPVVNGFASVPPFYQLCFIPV
Sequence of Voltage-gated inwardly rectifying potassium channel KCNH2 (Homo sapiens) (Q12809 whole entry, looked up): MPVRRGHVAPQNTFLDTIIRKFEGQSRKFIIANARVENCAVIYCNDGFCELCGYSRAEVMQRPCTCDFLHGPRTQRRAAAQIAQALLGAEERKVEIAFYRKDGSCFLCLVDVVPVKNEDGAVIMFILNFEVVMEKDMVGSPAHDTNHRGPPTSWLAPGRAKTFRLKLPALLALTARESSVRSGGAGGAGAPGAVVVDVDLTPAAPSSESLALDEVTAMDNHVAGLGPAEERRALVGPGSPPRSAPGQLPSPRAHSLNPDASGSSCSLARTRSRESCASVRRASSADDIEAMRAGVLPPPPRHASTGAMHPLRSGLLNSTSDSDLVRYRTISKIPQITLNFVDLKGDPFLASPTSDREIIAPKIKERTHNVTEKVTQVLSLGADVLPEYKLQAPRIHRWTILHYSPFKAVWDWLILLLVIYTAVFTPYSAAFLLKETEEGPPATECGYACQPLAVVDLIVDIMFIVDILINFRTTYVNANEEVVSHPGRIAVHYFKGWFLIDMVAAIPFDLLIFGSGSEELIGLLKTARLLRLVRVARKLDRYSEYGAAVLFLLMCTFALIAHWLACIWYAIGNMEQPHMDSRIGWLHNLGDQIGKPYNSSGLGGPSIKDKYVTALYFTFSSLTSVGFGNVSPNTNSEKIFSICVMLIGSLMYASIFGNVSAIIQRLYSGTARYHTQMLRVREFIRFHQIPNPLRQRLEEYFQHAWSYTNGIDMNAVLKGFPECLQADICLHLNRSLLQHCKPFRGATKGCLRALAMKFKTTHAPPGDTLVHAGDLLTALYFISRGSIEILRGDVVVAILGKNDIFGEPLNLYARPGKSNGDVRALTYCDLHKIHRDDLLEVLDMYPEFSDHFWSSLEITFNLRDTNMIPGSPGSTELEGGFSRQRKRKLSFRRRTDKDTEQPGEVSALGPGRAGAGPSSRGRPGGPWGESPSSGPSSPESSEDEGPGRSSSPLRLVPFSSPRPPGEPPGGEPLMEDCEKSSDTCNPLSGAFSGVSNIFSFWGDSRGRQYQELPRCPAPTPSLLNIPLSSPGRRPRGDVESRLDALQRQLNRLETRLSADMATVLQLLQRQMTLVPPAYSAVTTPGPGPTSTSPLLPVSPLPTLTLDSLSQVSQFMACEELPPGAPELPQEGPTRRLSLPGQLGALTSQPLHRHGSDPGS

| SMILES | Potency [1] | Potency [2] | Potency [3] | Potency [4] | Potency [5] |
| --- | --- | --- | --- | --- | --- |
| CCCCN1CCCC1C(=O)Nc1c(C)cc(C)cc1C (configuration not stated) | inactive | inactive | inactive |  |  |
| O=C1NC(=O)c2cc([N+](=O)[O-])ccc21 |  | 28.5 µM (active) | inactive | 71.6 µM (active) | 32 µM (active) |
| CCOC(=O)c1ccc(I)cc1 |  | 10.1 µM (active) | inactive | 80.4 µM (active) | inactive |
| c1ccc2sc(SN(C3CCCCC3)C3CCCCC3)nc2c1 |  |  | inactive | 7.87 µM (active) |  |
| CN1C(=O)OC(C)(C)C1=O |  |  | inactive | inactive | inactive |
| CC(=O)[C@H]1[C@H](C#N)C[C@H]2[C@@H]3CC=C4C[C@@H](O)CC[C@]4(C)[C@H]3CC[C@@]21C |  | inactive | inactive | inactive | inactive |
| CCOc1ccccc1O[C@H](c1ccccc1)[C@H]1CNCCO1 | inactive | inactive | inactive |  |  |
| CC(C)=CCC1C(=O)N(c2ccccc2)N(c2ccccc2)C1=O |  |  | inactive | 27.5 µM (active) |  |
| Cc1cc2c(OCC(CNC(C)(C)C)OC(=O)c3ccccc3)cccc2[nH]1 (configuration not stated) | 7.76 µM (active) | inactive |  |  |  |
| CCOc1ccc(Cc2nccc3cc(OCC)c(OCC)cc23)cc1OCC | 4.9 µM (active) | inactive |  |  |  |
| C/C=C(/C(=C/C)c1ccc(O)cc1)c1ccc(O)cc1 | 17.4 µM (active) | inactive | inactive |  |  |
| c1ccc(C[n+]2cccc3ccccc32)cc1 |  |  | inactive | 39.9 µM (active) | inactive |
| Oc1cc2c(cc1O)[C@H]1c3ccc(O)c(O)c3OC[C@@]1(O)C2 | 32.1 µM (active) | 36 µM (active) | inactive |  |  |
| O=C(O)CCc1nc(-c2ccccc2)c(-c2ccccc2)o1 |  | inactive | inactive | inactive | inactive |
| Cc1[nH]cnc1CN1CCc2c(c3ccccc3n2C)C1=O | 2.19 µM (active) | 0.812 µM (active) |  |  |  |
| COc1ccccc1Oc1c(NS(=O)(=O)c2ccc(C(C)(C)C)cc2)nc(-c2ncccn2)nc1OCCO |  | inactive | inactive | inactive | inactive |
| CCCCCC[C@@H](O)C/C=C\CCCCCCCC(=O)OCC(O)CO (some centres not stated) | 11.2 µM (active) | inactive | inactive |  |  |
| Brc1cc(Br)c(Oc2cc(Br)c(Br)cc2Br)cc1Br |  | inactive | inactive | 13.8 µM (active) | inactive |

| SMILES | Potency [1] | Potency [2] | Potency [3] | Potency [4] | Potency [5] |
| --- | --- | --- | --- | --- | --- |
| CC1CC(OC(=O)C(O)c2ccccc2)CC(C)(C)N1C (configuration not stated) | inactive | inactive | inactive |  |  |
| CN1CC(=O)N2[C@H](c3ccc4c(c3)OCO4)c3[nH]c4ccccc4c3C[C@@H]2C1=O |  |  | inactive | inactive |  |
| CC1(C)O[C@@H]2C[C@H]3[C@@H]4C[C@H](F)C5=CC(=O)C=C[C@]5(C)[C@H]4[C@@H](O)C[C@]3(C)[C@]2(C(=O)CO)O1 | inactive | inactive | inactive |  | 4.9 µM (active) |
| CS(=O)(=O)c1ccc(-c2cn3ccccc3n2)cc1 |  | 0.456 µM (active) | inactive | 24.5 µM (active) | inactive |
| CCCCCCCCCI |  | inactive | inactive | inactive | inactive |
| CCCCN(CCCC)C(C(N)=O)c1ccc(OC)cc1 (configuration not stated) |  |  | inactive | 15.5 µM (active) |  |
| CN1CCCN=C1COC(=O)C(O)(c1ccccc1)C1CCCCC1 (configuration not stated) | inactive | inactive | 4.77 µM (active) |  |  |
| O=C1c2ccccc2C(=O)c2c(O)c(O)cc(O)c21 | 63.3 µM (active) | 35.6 µM (active) | inactive |  | inactive |
| CN(C(=O)CN(CCO)CC(=O)N(C)C(C)(C)Cc1ccccc1)C(C)(C)Cc1ccccc1 | 30.9 µM (active) | inactive | inactive |  |  |
| O=C1c2ccccc2C(=O)C1(O)O |  |  | inactive | 71.4 µM (active) | inactive |
| CC(=O)Nc1cc(S(=O)(=O)O)cc2cc(S(=O)(=O)O)c(N=Nc3ccccc3)c(O)c12 | 35.6 µM (active) | 31.7 µM (active) | inactive |  |  |
| O=C(O)c1cccc(-c2noc(-c3ccccc3F)n2)c1 | 2.45 µM (active) | 4.56 µM (active) | inactive |  |  |
| Oc1cccc(O)c1O |  |  | inactive | 70.4 µM (active) | inactive |
| CN1CCCC(CC2c3ccccc3Sc3ccccc32)C1 (configuration not stated) | inactive | inactive | 4.77 µM (active) |  | inactive |
| CC1=C(CC=O)C(C)(C)CCC1 |  | inactive | inactive | inactive | 31.7 µM (active) |
| O=C1C(=O)c2ccccc2C(O)=C1C1CCC(c2ccc(Cl)cc2)CC1 (configuration not stated) |  | inactive | inactive | inactive | inactive |
| CCCCCCCCOc1ccc(C(=O)O)cc1 |  | inactive | inactive | 49.7 µM (active) | inactive |
